Reference: the supplement of paper PMC13380429

What was measured:
[1] = system: Vero E6 infected with SARS-CoV-2; test: morphology score (similarity to uninfected cells); higher = more like uninfected cells; conditions: 24 h
[2] = system: Vero E6 infected with SARS-CoV-2; test: SARS-CoV-2 infection rate relative to infected DMSO; higher = more infection, active = 60 or less; conditions: 24 h

| SMILES | morphology score [1] | SARS-CoV-2 infection rate [2] |
| --- | --- | --- |
| Nc1ccc(S(N)(=O)=O)cc1 [sulfanilamide] (10 µM) | 0.0892 | 103% (inactive) |
| CNCCC(Oc1ccc(C(F)(F)F)cc1)c1ccccc1 (centres undefined) [fluoxetine] (10 µM) | 0.539 | 66% (inactive) |
| CCCCCCCCCCCCCC[C@@H](O)[C@@H](O)[C@@H](N)CO [phytosphingosine] (10 µM) | -0.0786 | 108% (inactive) |
| COc1ccc(OC)c([C@@H](O)CNC(=O)CN)c1 [midodrine] (10 µM) | -0.0583 | 108% (inactive) |
| CCNC1=Nc2ccc(Cl)cc2C(C)(c2ccccc2)O1 (centres undefined) [etifoxine] (10 µM) | 0.159 | 106% (inactive) |
| Cc1occc(=O)c1[O-].Cc1occc(=O)c1[O-].[O]=[V+2] [bis(maltolato)oxovanadium(IV)] (10 µM) | -0.461 | 106% (inactive) |
| O=C(N[C@H]1CN2CCC1CC2)c1ccc(Cl)cc1 (10 µM) | -0.0585 | 99.5% (inactive) |
| CN(CCOP(=O)(O)O)C(=N)N [creatinol-phosphate] (10 µM) | 0.077 | 95.5% (inactive) |
| CC(C)SC(=N)N [S-isopropylisothiourea] (10 µM) | 0.0211 | 105% (inactive) |
| CCCc1cc(C)[nH]c(=O)c1CNC(=O)c1cc(-c2ccc(N3CCN(C(C)C)CC3)nc2)cc2c1cnn2C(C)C (10 µM) | 0.0705 | 110% (inactive) |
| N=C(N)S/C=C\C(=O)O (10 µM) | 0.101 | 108% (inactive) |
| C=CC(=O)N1CCC(Oc2cc3c(Nc4ccc(Cl)c(Cl)c4F)ncnc3cc2OC)CC1 [poziotinib] (10 µM) | -0.0962 | 108% (inactive) |
| Cc1noc(NS(=O)(=O)c2ccc(N)cc2)c1C [sulfafurazole] (10 µM) | 0.1 | 100% (inactive) |
| COC(c1ccccc1)(c1ccccc1)[C@H](Oc1nc(C)cc(C)n1)C(=O)O [ambrisentan] (10 µM) | -0.0233 | 104% (inactive) |
| CCOC(=O)c1ccc(N(C)c2csc(-c3ccccc3)n2)cc1 [neuropathiazol] (10 µM) | -0.0531 | 110% (inactive) |
| Cc1ccccc1CN1C(=O)C2=C(CCN(Cc3ccccc3)C2)N2CCN=C12 (0.833333 µM) | -0.16 | 82% (inactive) |
| C/C(=N\NC(=O)C(NC(=O)c1ccccc1)c1n[nH]c(=O)c2ccccc12)c1cccc(Br)c1 (centres undefined) (10 µM) | 0.029 | 98.5% (inactive) |
| CC(C)[N+](C)(CCOC(=O)C1c2ccccc2Oc2ccccc21)C(C)C [propantheline] (10 µM) | 0.214 | 99.5% (inactive) |
| Cc1ccc(NC(=O)CCCCCC(=O)Nc2ccccc2N)cc1 (0.833333 µM) | -0.0538 | 103% (inactive) |
| NS(=O)(=O)c1cc2c(cc1Cl)NCNS2(=O)=O [hydrochlorothiazide] (10 µM) | 0.0281 | 110% (inactive) |
| CC[N+](C)(CC)CCOC(=O)C(O)(c1ccccc1)C1CCCCC1 (centres undefined) [oxyphenonium] (10 µM) | 0.00163 | 102% (inactive) |
| CC[C@@H]1C(=O)OC[C@@H]1Cc1cncn1C [pilocarpine] (10 µM) | -0.105 | 110% (inactive) |
| CC(O)COC[C@H]1O[C@@H]2O[C@H]3[C@H](O)[C@@H](O)[C@@H](O[C@H]4[C@H](O)[C@@H](O)[C@@H](O[C@H]5[C@H](O)[C@@H](O)[C@@H](O[C@H]6[C@H](O)[C@@H](O)[C@@H](O[C@H]7[C@H](O)[C@@H](O)[C@@H](O[C@H]8[C@H](O)[C@@H](O)[C@@H](O[C@H]1[C@H](O)[C@H]2O)O[C@@H]8COCC(C)O)O[C@@H]7COCC(C)O)O[C@@H]6COCC(C)O)O[C@@H]5COCC(C)O)O[C@@H]4COCC(C)O)O[C@@H]3COCC(C)O (stereo partly drawn) [hydroxypropyl-beta-cyclodextrin] (10 µM) | 0.254 | 99% (inactive) |
| CCCCC1(COC(=O)CCC(=O)O)C(=O)N(c2ccccc2)N(c2ccccc2)C1=O [suxibuzone] (10 µM) | 0.183 | 94.5% (inactive) |
| COC(=O)[C@H](c1ccccc1Cl)N1CCc2sccc2C1 [clopidogrel] (10 µM) | 0.229 | 99% (inactive) |
| Cc1cc(C(=O)Nc2cccc(C(=O)Nc3cccc(C(F)(F)F)c3)c2)on1 (10 µM) | -0.209 | 115% (inactive) |
| CCOc1cc(C=O)ccc1O [ethyl-vanillin] (10 µM) | 0.19 | 100% (inactive) |
